Assay results: publication PMC4336329 (PLoS ONE, 2015)
Out of some 310,000 compounds screened, about 14,000 (4.5%) showed an effect of 50% or more. The effect is printed as a negative number. The full list was thinned out, with strong results kept by preference.

target: human ether-à-go-go-related gene (hERG) potassium channel (human, UniProt Q12809); assay: primary screen, population patch clamp on CHO cells stably expressing hERG; higher = less effect of the substance
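Further: peak tail current of the secondary pulse compared with the same well before compound.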

Sequence of human ether-à-go-go-related gene (hERG) potassium channel (Q12809 whole entry, looked up): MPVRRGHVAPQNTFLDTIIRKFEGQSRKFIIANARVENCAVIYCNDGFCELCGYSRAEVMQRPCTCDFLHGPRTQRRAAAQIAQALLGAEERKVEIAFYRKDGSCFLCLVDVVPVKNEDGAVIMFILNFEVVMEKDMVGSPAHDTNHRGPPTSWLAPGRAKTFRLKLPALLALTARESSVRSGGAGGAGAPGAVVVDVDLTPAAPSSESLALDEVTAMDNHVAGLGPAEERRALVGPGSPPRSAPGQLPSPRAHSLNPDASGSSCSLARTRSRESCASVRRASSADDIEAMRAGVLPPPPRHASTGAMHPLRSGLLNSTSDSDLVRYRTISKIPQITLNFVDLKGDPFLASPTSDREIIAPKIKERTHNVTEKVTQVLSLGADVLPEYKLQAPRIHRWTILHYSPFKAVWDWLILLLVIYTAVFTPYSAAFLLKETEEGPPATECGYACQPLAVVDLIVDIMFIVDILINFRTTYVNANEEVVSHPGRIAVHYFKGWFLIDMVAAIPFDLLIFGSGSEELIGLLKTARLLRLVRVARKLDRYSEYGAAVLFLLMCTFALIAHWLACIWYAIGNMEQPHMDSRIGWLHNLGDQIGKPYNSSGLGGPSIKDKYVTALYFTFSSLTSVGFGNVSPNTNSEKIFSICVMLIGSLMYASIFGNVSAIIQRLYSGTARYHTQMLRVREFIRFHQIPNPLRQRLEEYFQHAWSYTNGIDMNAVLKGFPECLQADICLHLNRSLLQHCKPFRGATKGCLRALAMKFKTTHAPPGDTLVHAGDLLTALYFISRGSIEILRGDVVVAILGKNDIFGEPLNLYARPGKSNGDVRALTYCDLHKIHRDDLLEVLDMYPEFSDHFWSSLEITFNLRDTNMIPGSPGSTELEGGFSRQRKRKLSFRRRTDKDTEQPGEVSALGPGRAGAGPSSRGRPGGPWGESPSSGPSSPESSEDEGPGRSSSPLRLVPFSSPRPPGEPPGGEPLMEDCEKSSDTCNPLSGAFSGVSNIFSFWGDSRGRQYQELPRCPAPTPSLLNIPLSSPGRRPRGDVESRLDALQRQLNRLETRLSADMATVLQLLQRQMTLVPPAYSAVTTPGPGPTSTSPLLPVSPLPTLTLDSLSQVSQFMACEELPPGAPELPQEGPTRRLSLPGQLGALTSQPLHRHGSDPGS

Row | SMILES | hERG current change (%, negative = inhibition) at 10uM
1 | NC(=O)c1ccc(NC(=O)CSc2nnc(-c3ccccn3)n2N)cc1 | 17.1%
2 | Cc1ccc(CNCCc2ccccc2F)cc1.Cl | -31.8%
3 | COc1cc(C(=O)NCC(=O)OCCN2C(=O)c3ccccc3C2=O)cc(OC)c1OC | 4.2%
4 | O=C(N/C(=C\c1ccc(Br)cc1)C(=O)N1CCCC1)c1ccccc1F | -71.8%
5 | CCOC(=O)c1nc2ccccc2c(C)c1C.Cl | -5.73%
6 | COCCN(C(=O)CCCC(=O)Nc1ccccn1)C(C(=O)NC1CCCCC1)c1ccc(C)cc1 (stereo not drawn) | -17.7%
7 | O=C(Cc1ccc(F)cc1)Nc1nnc(SCC(=O)NC2CCCC2)s1 | 1.56%
8 | CCOS(=O)(=O)[O-].CC[n+]1c(/C=C/Nc2ccccc2)oc2ccc(OC)cc21 | -77.2%
9 | CC(=O)Nc1ccc(OCC(O)CN2CCCCC2C)cc1.Cl (stereo not drawn) | 3.85%
10 | C=CCN(c1ccccc1)S(=O)(=O)c1cccc(C(=O)NC2CCN(Cc3ccccc3)CC2)c1 | -65.3%
11 | Cc1ccc(CCN2C(Nc3ccccc3)=NC[C@@H]2C)cc1 | -35.9%
12 | CCOc1ccc(-c2nc(N)ncc2Oc2ccc(OC)cc2)c(O)c1 | -2.1%
13 | COc1ccc(N2C(=O)CC(N3CCN(c4ccc(C(=O)c5cccnc5)cc4)CC3)C2=O)cc1 (stereo not drawn) | -48.2%
14 | COc1cccc(-c2cc(C(=O)N3CCN(Cc4ccccc4)CC3)no2)c1 | -15.7%
15 | Br.Cc1ccc(C2=CSC3=NCCN23)c(C)c1 | -26.8%
16 | Fc1ccc(-c2cn(-c3ccccc3)c3[n+]2CCS3)cc1.O.[Br-] | -45.3%
17 | CN(CC(=O)N1CCN(c2ccc(F)cc2)CC1)S(=O)(=O)c1ccc(F)cc1 | -53.2%
18 | COc1ccc(-n2c(Cc3cccn3C)nnc2SCC(=O)Nc2ccc(F)cc2F)cc1 | -57.4%
19 | O=C(COC(=O)C1CCN(S(=O)(=O)c2cccc3cccnc23)CC1)c1ccc([N+](=O)[O-])cc1 | 13.1%
20 | COc1ccc2c(c1)cc1n2CCN=C1NN.Cl.O | 2.89%
21 | CN1C2CCC1CC(NC(=O)c1ccc([N+](=O)[O-])cc1)C2 (stereo not drawn) | 3.81%
22 | O=C(COc1ccccc1)Nc1ccccc1N1CCN(c2ccccc2)CC1 | 1.02%
23 | CCn1ncc(Br)c1C(=O)Nc1sc2c(c1C(=O)OC)CCC2 | -40.8%
24 | NS(=O)(=O)c1cccc(NC(=O)Cc2ccc(Cl)c(Cl)c2)c1 | 6.09%
